Drawing on publication PMC5540273 (PLoS ONE, 2017), this text covers Kd for seven compounds.

Each structure is given as a SMILES string. pKd: −log10 of the molar value.
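Also: kd values determined as follow-up on hits from a single-replicate KINOMEscan panel screen.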

In this test the test system is CSNK1E.
What is called pKd is the Kd on a negative log10 scale, so that one unit is a factor of ten. `Fc1ccc(-c2ncn(CCCNCc3ccccc3)c2-c2ccncc2)cc1` gave a pKd of 6.89. Compound `CCc1nc(-c2cccc(C)c2)c(-c2ccnc(NC(=O)c3ccccc3)c2)s1` had a pKd of 6.06.

With `CN1CCC(n2cnc(-c3ccc(F)cc3)c2-c2ccnc(NC3CCNCC3)n2)CC1` [SB-229482], the pKd is 6.68. `CC(C)N1CCC(n2cnc(-c3ccc(F)cc3)c2-c2ccnc(N)n2)CC1` [SB-223132] showed a pKd of 6.64. For `CSc1nn2c(=O)cc(N3CCOCC3)nc2n1Cc1cccc(Cl)c1Cl` [GSK2347225], the pKd is less than 5.00. In the case of `O=C(NCCCN1CCCC1=O)c1cnc(NCc2cc(Cl)ccc2Cl)nc1NC1CCNCC1`, the pKd was 6.64.

`CNc1nccc(-c2c(-c3ccc(F)cc3)ncn2C2CCN(C)CC2)n1` [SB-222903] gave a pKd of 7.77.
